Bioassay records as filed in PubChem BioAssay.
A selection: hits, their analogues and other compounds. The true share with any hit is near 21%.
DT40 TDP1 no CPT: qHTS for Inhibitors of human tyrosyl-DNA phosphodiesterase 1 (TDP1): qHTS in cells in absence of CPT; DT40 Tdp1-/- hTDP1 cells, no CPT, ATP luminescence, 48 h; Potency, µM (titrated, usually from 46.2 µM), for the others: at the top dose activity change, negative = growth inhibition, hits mostly inhibitors; actives 15% (n = 420,000); AID 686978, 2013; further: potency means the concentration at half of the fitted maximal effect; on the % scale 0 is the no-effect control and ±100 the full control effect; nearly all actives have a fitted effect of over 55% in size
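Seeded 400 DT40-hTDP1 cells/well (vehicle DMSO, no 20 nM CPT); pinned compounds; ≥48 hr at 37 °C; CellTiter-Glo luminescence as viability measure.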
ClpP mod: qHTS Assay for Activators of ClpP | Potency, µM (titrated, usually from 57.5 µM), for the others: at the highest dose activity change, negative = active | ATP-dependent Clp protease proteolytic subunit (Bacillus subtilis (strain 168)), P80244 | purified B. subtilis ClpP, FRET peptide cleavage, 20 min | actives 1.9% (n = 340,000); active means well fitted falling curve with a large enough effect; inconclusive means small, poorly fitted or top-dose-only effect; inactive means no such curve, though single readings can be large or run the other way; further: potency means the concentration at half of the fitted maximal effect; the source files actives as falling curves though it sought activators and does not explain the sign; nearly all actives have a fitted effect of over 65% in size
Target sequence (P80244 whole entry, looked up): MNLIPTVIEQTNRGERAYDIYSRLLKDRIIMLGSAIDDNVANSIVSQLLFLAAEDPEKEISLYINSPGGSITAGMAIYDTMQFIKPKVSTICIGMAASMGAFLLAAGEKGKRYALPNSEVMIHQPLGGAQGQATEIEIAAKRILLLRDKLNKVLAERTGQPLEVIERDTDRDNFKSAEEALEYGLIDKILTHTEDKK
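ClpP 10 microg/mL final, pH 8 Tris/KCl buffer with BSA, glycerol, Tween-20; compound pinned in; FRET-FV substrate; RT 20 min; Ex320/Em430; ΔFRET vs ADEP 5.8 microM, DMSO, no enzyme.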
D3 ag: agonists of human D3 dopamine receptor; P35462; D3R DiscoveRx beta-arrestin cells, luminescence, 90 min; max activation, %; actives 0.58% (n = 410,000); in the data active means max activation above about 30%; further: 0% is about no effect
Target sequence (P35462 whole entry, looked up): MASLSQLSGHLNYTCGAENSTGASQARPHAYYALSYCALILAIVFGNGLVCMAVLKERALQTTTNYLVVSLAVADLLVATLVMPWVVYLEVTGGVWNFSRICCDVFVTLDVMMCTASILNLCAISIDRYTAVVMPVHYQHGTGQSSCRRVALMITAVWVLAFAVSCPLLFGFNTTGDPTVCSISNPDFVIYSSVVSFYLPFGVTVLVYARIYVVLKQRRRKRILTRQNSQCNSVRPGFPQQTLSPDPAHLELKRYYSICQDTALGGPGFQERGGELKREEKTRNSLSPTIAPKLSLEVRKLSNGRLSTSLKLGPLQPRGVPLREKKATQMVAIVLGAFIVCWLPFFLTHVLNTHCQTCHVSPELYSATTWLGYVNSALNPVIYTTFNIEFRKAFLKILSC
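Agonist mode: compounds and dopamine controls were applied to plated cells for 90 min at 37 degrees C after an overnight attachment at 1500 cells/well. Luminescent read-out followed 30 - 60 minutes at room temperature with DiscoveRx detection reagent.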
DT40 TDP1 CPT: growth inhibition of DT40 Tdp1-/-;hTDP1 cells with camptothecin (screen for TDP1 inhibitors); Potency, µM (doses to about 46.2 µM), without a hit: top-dose activity change, negative = growth inhibition, actives largely listed as inhibitors; AID 686979; actives 12% (n = 420,000); chicken DT40 Tdp1-/-;hTDP1 cells + 20 nM CPT, ATP luminescence, 48 h; further: potency means the concentration at half of the fitted maximal effect; on the % scale 0 is the no-effect control and ±100 the full control effect; nearly all actives have a fitted effect of over 55% in size
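Cell growth measured by CellTiter-Glo luminescence after a minimum 48 h, 37 C compound exposure with 20 nM CPT in Tdp1-knockout DT40 cells stably expressing hTDP1, seeded 400/well; qHTS titration format.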
IL1B secr inh: inhibitors of inflammasome signaling (IL-1 beta secretion). THP-1 LPS/ATP IL-1B secretion, AlphaLISA, 16 h; stronger effect = lower value. actives 4.7% (n = 360,000). activity change, % at 57.5 µM; in the data active means activity change below about -50%; inconclusive means mostly about -30% to -49%; further: on the % scale 0 is the no-effect control and ±100 the full control effect
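Secreted IL-1B measured by AlphaLISA bead assay after 16 h compound exposure of THP-1 cells; compounds (final up to 57.5 uM) added 1 h before LPS (250 ng/mL) and ATP (1.25 mM) stimulation; lower signal means less secretion.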
DRD3 antagonist: blocks the human D3 dopamine receptor; AID 652054; max response, negative = inhibition, %; P35462; D3R cells, DiscoveRx beta-arrestin luminescence, antagonist mode; stronger effect = lower value; actives 2.5% (n = 360,000); in the data active means max response below about -50%; inconclusive means no clear call, values can overlap the other calls; further: on the % scale 0 is the no-effect control and ±100 the full control effect
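Cells expressing the human receptor were seeded at 1500 cells/well, incubated overnight at 37 degrees C in 5% CO2, then exposed to library compounds with dopamine controls for 90 minutes at 37 degrees C before luminescent detection.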
* = called active by the depositor; ? = inconclusive; / = no result given; [ ] = remark or other dose. Unless noted, the call rests on the fitted dose curve; in most records, active means well fitted inhibition curve with a large enough effect; inconclusive means small, poorly fitted or top-dose-only effect; inactive means flat fitted curve, though single readings scatter.

SMILES	DT40 TDP1 no CPT	ClpP mod	D3 ag	DT40 TDP1 CPT	IL1B secr inh	DRD3 antagonist
O=C(CCSc1ccc(Cl)cc1)Nc1cccnc1	?	1.0%	-1.1	?	73.5	23.6
O=C(CN1C(=O)NC2(CCCC2)C1=O)Nc1cc(C(F)(F)F)ccc1N1CCCCC1	-20.0%	-9.6%	-1.1	?	-72.0*	3.0
CCN1C(=O)N[C@H](c2ccc(Br)cc2)C(C(=O)OC)=C1C	-16.1%	-0.5%	5.8	-4.8%	7.4	-9.0
Cc1ccccc1C(=O)Nc1nc2c(s1)CC(C(C)(C)C)CC2 (configuration not stated)	11.6µM*	1.2%	-0.3	16.4µM*	/	/
N#CC1(NC(=O)Cn2cc(C(F)(F)F)cc(Cl)c2=O)CCCCC1	-0.5%	-4.7%	-16.3	-1.6%	0.6	3.4
COc1ccc(OC)c(CN2CCN(CCc3ccccc3)C(CCO)C2)c1 (configuration not stated)	?	/	-15.4	11.6µM*	-10.7	-55.7*
CCOCCCNC(=O)c1cn(CC)c2ccc(S(=O)(=O)N3CCCC3)cc2c1=O	-11.7%	-0.2%	-3.7	-22.2%	-2.4	-15.0
O=C(N/N=C/c1ccc([N+](=O)[O-])s1)c1ccncc1	6.51µM*	/	-5.3	6.51µM*	-98.2*	-21.9
COc1ccccc1OCCn1c(NC(=O)c2ccc(Cl)cc2)nc2ccccc21	-4.9%	?	-19.9	-8.5%	/	/
OC(COCc1ccco1)CN1CCN(C(c2ccccc2)c2ccccc2)CC1 (configuration not stated)	?	-2.4%	-9.8	?	-14.0	-22.8
COc1ccc(-c2oc3cc(O)c(OC)c(O)c3c(=O)c2OC)cc1O	0.92µM*	-1.4%	-15.2	0.92µM*	50.3	?
CC(C)CNS(=O)(=O)c1ccc(CCC(=O)NCc2cccnc2)cc1	-13.1%	-9.5%	-0.2	-8.0%	0.0	-15.0
COc1ccc(NC(=O)NNC(=O)CCc2ccc(O)c(O)c2)cc1OC	-1.3%	-0.2%	51.1*	21.3%	-1.0	-3.0
Cc1cccc(N2CCC(N=CN(C)C)=N2)c1	-4.2%	/	4.1	-8.4%	22.1	4.8
Cc1cccc(N2CCN(C(=O)C3CCCN(C(=O)c4cc5sccc5n4C)C3)CC2)c1C (configuration not stated)	23.1µM*	1.0%	3.6	23.1µM*	/	/
COc1ccccc1CN1CCOc2ccc(C(C)(O)COc3ccccc3)cc2C1 (configuration not stated)	-26.5%	/	/	10.2%[9.04 µM]	/	/
CCC(=O)N1c2ccccc2CC1C(=O)NCc1ccccc1C (configuration not stated)	-4.0%	-5.1%	-7.8	-12.7%	/	/
CCCc1c(C(=O)N/N=C(\C)c2cccnc2)nnn1-c1nonc1N	6.9%	-4.2%	2.4	-4.0%	0.0	-15.5
O=C(NCC1CCCO1)C(c1cccs1)N(Cc1ccccc1Cl)C(=O)c1ccc(-c2ccccc2)[nH]1 (configuration not stated)	23.1µM*	31.6µM*	-6.8	?	?	?
COc1ccc2[nH]c(=O)c(CN(C)C(=O)C3CCCCC3)cc2c1	?	28.2µM*	1.1	?	7.9	6.6
O=C(NC1CC1)c1ccc(CSCc2ccc(Cl)cc2)o1	20.6µM*	-3.3%	-2.8	?	-14.6	-9.0
CCOc1ccccc1C(=O)Nc1ccc2nc3n(c(=O)c2c1)CCCCC3	2.59µM*	0.8%	-0.5	?	-12.6	56.3
CCOc1ccccc1N(CC(=O)NCCSc1ccccc1)S(=O)(=O)c1ccccc1	10.3µM*	-9.5%	2.3	?	/	/
BrC(=C\c1ccccc1)/C=N/N1CCN(c2ccccc2)CC1	7.31µM*	/	-8.4	1.16µM*	-81.1*	-21.2
Cc1ccc(S(=O)(=O)N2CCN(CCOc3c(Cl)cccc3Cl)CC2)cc1C	?	0.9%	-0.5	20.6µM*	-0.9	-8.1
SMILES	DT40 TDP1 no CPT	ClpP mod	D3 ag	DT40 TDP1 CPT	IL1B secr inh	DRD3 antagonist
Cc1cccc(C)c1NC(=O)c1csc([C@H]2C[C@H](O)[C@@H](CO)O2)n1	16.4%	-1.6%	-20.6	-28.2%	8.4	-7.5
Cn1cc(/C=C/C(=O)c2ccccc2)c2ccccc21	?	/	-2.0	-22.8%	-3.8	-6.8
CCCCCC(=O)Nc1cc(S(=O)(=O)N2CCCCC2)ccc1N1CCOCC1	?	0.7%	3.3	-27.5%	-1.4	22.5
O=C(OCCSCCOC(=O)C1CC=CCC1)C1CC=CCC1 (configuration not stated)	8.9%	-1.0%	-4.6	9.1%	-10.7	19.7
Cc1oc(-c2cccc(Cl)c2)nc1CN1CCC(C(=O)NCc2ccc(F)cc2)CC1	14.6µM*	-0.4%	-15.8	?	/	/
COc1cccc2nc3c(C(=O)NCCN(C)C)cccc3cc12	0.184µM*	-0.5%	-3.5	0.164µM*	-96.6*	9.4
CCN(CC)c1ccc(/C=N/Nc2nc3ccccc3[nH]2)c(O)c1	4.61µM*	?	10.0	4.61µM*	-59.4*	?
CC(C)CN(C)Cc1c(C(=O)N2CCc3ccccc3C2)nc2ccc(Cl)cn12	20.6µM*	-0.7%	-18.6	18.4µM*	-82.8*	10.5
COc1ccc(S(=O)(=O)N2CC3CCCN3c3cc(C(F)(F)F)ccc32)cc1 (configuration not stated)	?	0.6%	-3.9	20.6µM*	-10.5	1.3
CC(C)c1ccc(C2NC(=O)c3ccccc3O2)cc1 (configuration not stated)	-23.9%	/	20.7	-8.4%	-27.4	9.8
O=C(CCC(=O)Nc1cccc([N+](=O)[O-])c1)N/N=C/c1cccs1	3.7%	-1.7%	-11.7	-6.3%	20.5	-24.2
CC(=O)c1cccc(NC(=O)COc2cc3oc(=O)c(CC(C)O)c(C)c3cc2Cl)c1 (configuration not stated)	20.6µM*	/	4.2	?	-0.9	1.9
Cc1ccccc1NC(=O)c1oc(=O)c2ccccc2c1-c1ccccc1	?	-3.4%	8.3	-1.6%	28.0	24.2
O=C(OCCOc1ccccc1F)c1cccc(S(=O)(=O)N2CCOCC2)c1	-8.3%	0.6%	6.9	-2.8%	31.9	11.2
Cc1ccc(CNC(=O)C2CC(c3cccc(F)c3)=NO2)cc1 (configuration not stated)	-11.6%	-1.4%	1.3	0.0%	12.1	14.5
